NR3A LBD binder – binders of NR3A ligand-binding domain, primary screen, biophysical, differential scanning fluorimetry, uHTS; Glutamate receptor ionotropic, NMDA 3A (GRIN3A) ligand-binding domain; actives 2.5% (n = 340,000); AID 1259313, 2017; Tm shift relative to glycine control, % at 25 µM; NR3A LBD differential scanning fluorimetry, Tm shift; 0% = protein alone, 100% = glycine-bound protein;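 active = melting temperature shift of at least 10% of the positive control shift, at one fixed dose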
SKN-1 block – suppressors of acrylamide-induced Pgst-4::GFP reporter in worms, primary screen, SKN-1 inhibitor project, whole organism, uHTS, GFP/RFP fluorescence ratio, strain VP596 | inhibition, % at 21.8 µM | AID 624304, 2012 | actives 0.49% (n = 360,000) | C. elegans VP596 Pgst-4::GFP/RFP ratio, 24 h;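 active = interference check ratio from 0.5 to 1.5 plus GFP to RFP signal ratio inhibition reaching or exceeding a fixed threshold, cut at about 30% in these data, passing the limit was not always enough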
SMARCA2 act – SMARCA2 (BRM) function activators, primary screen, cell-based, luminescence, high throughput; MG213 cells, MMTV-luciferase reporter, dexamethasone, overnight; activation, % at 9.1 µM; actives 1% (n = 370,000); in the data active = activation above about 7.8%;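 also: 0% = vehicle wells and 100% = reference activator wells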
NadD block – inhibitors of S. aureus NadD, primary screen, biochemical, colorimetric, uHTS; purified NadD enzyme, colorimetric absorbance read-out; inhibition, % at 20 µM; actives 0.78% (n = 360,000); AID 602399, 2012; in the data active = inhibition above about 26%
Vif inh – HIV Vif self-association inhibitors, primary screen, imaging, HEK293T, single point | AID 602346, 2012 | actives 0.35% (n = 340,000) | inhibition, % at 7.49 µM | HEK293T cells, Vif self-association by quenched fluorescence, 24 h; in the data active = inhibition above about 50%, passing the limit was not always enough
esBAF inh – Bmi1 luciferase reporter increase in mESCs, primary screen, esBAF inhibitor project, mouse ES cells, Bmi1 luciferase knock-in, single point; 24 h; 100% = twice the neutral-well signal; reporter increase, % at 12.5 µM; actives 2% (n = 350,000); AID 602393, 2012; in the data active = activation above about 40%;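 also: 0% = median of the plate's neutral control wells and 100% = double that signal; a rise in the Bmi1 reporter signal indicates esBAF inhibition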
Active calls of the source: *; ? = inconclusive; . = no result given. Most compounds without a hit are left out; they make up all but 5.2% or so of the library.

SMILES	NR3A LBD binder	SKN-1 block	SMARCA2 act	NadD block	Vif inh	esBAF inh
CC(=O)Nc1ccc(S(=O)(=O)N(C)CC(=O)OCC(=O)NNC(=O)c2ccccc2F)cc1	18*	14	-3	7	14	-1
COc1ccc(-c2nnc(NC(=O)c3ccc(S(=O)(=O)N4CCCc5ccccc54)cc3)o2)cc1	6	25	.	86*	2	-6
COC(=O)c1c(NC(=O)CN2CCN(Cc3ccc4c(c3)OCO4)CC2)sc(C)c1C	-1	36*	-2	-3	-1	-3
COc1ccc(S(=O)(=O)Nc2ccc3c(c2)C(=O)N([C@H](C)CO)C[C@H](C)[C@@H](CN(C)C(=O)Nc2ccc(F)cc2)OCCCC[C@@H](C)O3)cc1	.	.	.	.	.	-13
COCCNC(=O)c1cccc(OC2CCN(Cc3cccc(C(C)=O)c3)CC2)c1	3	11	0	-7	3	4
CC(C)NC(=O)N[C@H]1CC[C@@H](CCNC(=O)C2CCOCC2)O[C@H]1CO	.	.	.	.	.	4
Fc1ccc(CNc2nc(-c3ccccc3)nc3ccccc23)cc1	21*	46*	1	4	-6	.
CCCCOc1cccc2c(=O)n(CC(=O)Nc3ccc4c(c3)OCCO4)ccc12	.	5	-1	0	73*	-4
CCN1[C@H](C(=O)NC2CCCCC2)[C@@H](CO)[C@@H]2Cn3c(ccc(-c4cccnc4)c3=O)[C@@H]21	.	.	.	.	.	2
C[C@@H]1CN([C@@H](C)CO)C(=O)c2cc(NC(=O)c3ccccc3)ccc2O[C@@H](C)CCCCO[C@H]1CN(C)Cc1ccc(C(=O)O)cc1	.	.	.	.	.	-6
O=C(N/N=C/C(Cl)=C/c1ccccc1)c1ccccc1F	-33	19	6	3	2	48*
C[C@@H]1CCCCO[C@@H](CN(C)C(=O)c2ccccc2)[C@@H](C)CN([C@H](C)CO)C(=O)c2cc(NS(=O)(=O)c3ccccc3)ccc2O1	.	.	.	.	.	-7
c1ccc(-c2cc3c(N4CCOCC4)ncnc3s2)cc1	-4	38*	0	7	-5	8
Cc1noc(C)c1NC(=O)Nc1cccc2c1O[C@@H](CN(C)Cc1ccncc1)[C@@H](C)CN([C@@H](C)CO)C2=O	.	.	.	.	.	0
Oc1c(-c2cc(-c3ccco3)[nH]n2)ccc2ccccc12	21*	24	3	-2	7	65*
COc1ccc(C(=O)Cc2cc3ccccc3oc2=O)cc1	-1	-2	4	-8	13	56*
CCOC(=O)N=Nc1c2ccccc2c2nc3no[nH]c3nc12	25*	-4	-10	1	-5	.
C[C@@H]1CN([C@@H](C)CO)C(=O)c2cccc(NS(=O)(=O)c3cn(C)cn3)c2O[C@@H]1CN(C)C(=O)Nc1cccc2ccccc12	.	.	.	.	.	-5
COC(=O)C1=C(C)N(C)C(C)=C(C(=O)OC)C1c1ccsc1	12*	-12	2	-1	22	-11
CN1c2ccc(-c3cccc(C#N)c3)cc2[C@H]2[C@H](CCN2C(=O)C2CCC2)[C@H]1CO	.	.	.	.	.	-8
CCCNC(=O)N1[C@H](CN(C)C(C)=O)[C@@H](c2ccc(C3=CCCC3)cc2)[C@@H]1CO	.	.	.	.	.	0
CN(C)CCCN1c2ccccc2CCc2ccccc21	1	2	-3	0	-3	2
C[C@@H]1CN([C@@H](C)CO)C(=O)c2cc(NC(=O)c3ccccc3)ccc2O[C@@H](C)CCCCO[C@@H]1CN(C)C(=O)Cc1ccccc1	.	.	.	.	.	-5
CN(C)CC(=O)Nc1ccc2c(c1)[C@H]1C[C@@H](CC(=O)N3CCCCC3)O[C@@H](CO)[C@H]1O2	.	.	.	.	.	-2
CCC(=O)N1CCCCN2[C@H](C1)[C@H](c1ccc(C#Cc3cccnc3)cc1)[C@@H]2CO	.	.	.	.	.	-4
SMILES	NR3A LBD binder	SKN-1 block	SMARCA2 act	NadD block	Vif inh	esBAF inh
C=CCNc1nc(-c2ccc(OC)cc2OC)cs1	1	16	5	3	-2	55*
Cc1ccc(-n2nnnc2SCC(=O)NC(=O)Nc2ccc3c(c2)OCCO3)cc1	-4	5	2	-1	8	?
OCCOCCN1CCN(C2=Nc3ccccc3Sc3ccccc32)CC1	3	-11	-3	0	?	2
O=C(CSCC(=O)Nc1nc(-c2ccc3c(c2)OCO3)cs1)Nc1nccs1	-29	8	2	2	1	44*
Nc1c(-c2cccc(Cl)c2)cnn1-c1ccccc1	-14	4	3	-3	7	52*
C[C@H](CO)N1C[C@H](C)[C@@H](CN(C)Cc2cncnc2)Oc2ncc(/C=C/c3ccccc3)cc2C1=O	.	.	.	.	.	-6
O=C(C[C@@H]1CC[C@H]2[C@@H](COC[C@@H](O)CN2S(=O)(=O)c2ccc(Cl)cc2)O1)N[C@H]1CCN(Cc2ccccc2)C1	.	.	.	.	.	-3
O=C(Cn1cnc2c(nnn2-c2ccc(F)cc2)c1=O)N1CCCc2ccccc21	0	12	0	-3	12	0
C[C@@H]1CN([C@H](C)CO)C(=O)Cc2cc(NC(=O)CCCCCC(=O)Nc3ccccc3N)ccc2O[C@@H]1CN(C)C(=O)Nc1ccccc1	.	.	.	.	.	-2
Cn1c(NCc2c(O)ccc3ccccc23)nc2ccccc21	14*	21	-3	14	-1	.
COc1cc2c(cc1OC)-c1cc(Nc3ccccc3C)nc(=O)n1CC2	.	14	6	-3	-1	-5
CCOC(=O)Cc1cnc(NC(=O)c2ccccc2)s1	3	-10	2	2	-2	51*
O=C(COC(=O)c1cccc(NS(=O)(=O)/C=C/c2ccccc2)c1)Nc1ccccc1OC(F)F	19*	-7	-1	-3	-3	.
O=C(N/N=C/c1ccc2cccnc2c1)c1nc2ccccc2c(=O)[nH]1	-5	-7	5	2	1	46*
CS(=O)(=O)N1N=C(c2cccs2)CC1c1ccccc1 (stereo not given)	2	-10	-2	-7	-2	3
COc1ccc(/C=N/c2oc(-c3ccccc3)cc2C#N)cc1OC	37*	21	0	-1	-2	-1
CCCNC(=O)C[C@@H]1C[C@H]2c3cc(NS(=O)(=O)c4cccc(OC)c4)ccc3O[C@H]2[C@@H](CO)O1	.	.	.	.	.	5
COc1cccc(S(=O)(=O)NCc2ccc(C(=O)Nc3ccc(Cl)c(Cl)c3)cc2)c1	25*	6	-3	-2	-29	15
CC(=O)N/N=C\c1ccccc1OC/C=C/c1ccccc1	-2	-22	-3	3	8	70*
O=C(Nc1ccccc1Cl)Nc1ccccc1Cl	-3	1	-3	-7	-6	.
O=C(NCCc1nc2ccccc2[nH]1)c1cc([N+](=O)[O-])cc([N+](=O)[O-])c1	11*	5	-2	-11	3	-5

Screening results from PubChem BioAssay.
